What all share (experiment): Confirmatory Screen for Target Class Profiling of Small Molecule Inhibitors of Methyltransferases (AID 1745852); on activity change, negative = inhibition: on the % scale 0 is the no-effect control and ±100 the full control effect
In assay [1] the target is Catechol O-methyltransferase (Homo sapiens) (UniProt P21964). As to conditions: MTase-Glo luminescence, SAH detection, recombinant enzyme; measured here: COMT max response; stronger effect = lower value.
Assay [2] concerns the target Guanidinoacetate N-methyltransferase (Homo sapiens) (UniProt Q14353). As to conditions: MTase-Glo luminescence, SAH detection, recombinant enzyme; activity change, negative = inhibition: at 57.3 µM (top of the series) unless noted; series mostly up to 57.3 µM.
For assay [3], the target named is Nicotinamide N-methyltransferase (Homo sapiens) (UniProt P40261). The following applies: MTase-Glo luminescence, SAH detection, recombinant enzyme; measured here: NNMT max response; stronger effect = lower value.
Assay [4] addresses Phenylethanolamine N-methyltransferase (Homo sapiens) (UniProt P11086). The following applies: MTase-Glo luminescence, SAH detection, recombinant enzyme; measured here: PNMT max response; stronger effect = lower value.

For 39 compounds, activity, activity change, negative = inhibition and Potency results are on record in PubChem BioAssay (NCATS).

Each structure is given as a SMILES string. The source made the active and inactive calls. The call rests on the fitted dose curve.
Potency means the concentration at half of the fitted maximal effect.

Nicotinamide N-methyltransferase (Homo sapiens), sequence (P40261 whole entry, looked up): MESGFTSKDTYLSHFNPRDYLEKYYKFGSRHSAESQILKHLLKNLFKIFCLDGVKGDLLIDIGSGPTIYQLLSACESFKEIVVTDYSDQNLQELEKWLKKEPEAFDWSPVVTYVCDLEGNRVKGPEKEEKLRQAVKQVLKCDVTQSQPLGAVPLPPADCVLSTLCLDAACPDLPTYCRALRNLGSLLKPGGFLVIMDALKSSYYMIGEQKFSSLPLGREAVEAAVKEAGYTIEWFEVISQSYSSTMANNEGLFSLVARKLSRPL
Catechol O-methyltransferase (Homo sapiens), sequence (P21964 whole entry, looked up): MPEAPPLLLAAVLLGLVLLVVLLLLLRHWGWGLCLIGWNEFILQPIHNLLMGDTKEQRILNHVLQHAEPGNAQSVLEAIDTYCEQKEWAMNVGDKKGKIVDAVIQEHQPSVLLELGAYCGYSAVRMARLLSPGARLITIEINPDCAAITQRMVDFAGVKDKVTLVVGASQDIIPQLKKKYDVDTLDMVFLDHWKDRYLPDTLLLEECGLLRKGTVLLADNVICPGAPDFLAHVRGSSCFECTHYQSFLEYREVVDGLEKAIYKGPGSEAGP
Phenylethanolamine N-methyltransferase (Homo sapiens), sequence (P11086 whole entry, looked up): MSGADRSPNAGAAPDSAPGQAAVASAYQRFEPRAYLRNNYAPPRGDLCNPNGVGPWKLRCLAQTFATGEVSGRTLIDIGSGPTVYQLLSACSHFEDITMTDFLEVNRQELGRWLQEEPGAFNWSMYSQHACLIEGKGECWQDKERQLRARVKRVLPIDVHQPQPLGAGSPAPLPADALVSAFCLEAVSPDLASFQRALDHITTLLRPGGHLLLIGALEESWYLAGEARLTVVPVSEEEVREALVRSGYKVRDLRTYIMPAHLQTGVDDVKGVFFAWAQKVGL

Consider `NC(=O)C1(N2CCCCC2)CCN(c2nc3c(S(=O)(=O)c4ccccc4)nnn3c3ccccc23)CC1`, for which the values for the activity in assay [1], in assay [3] and in assay [4] were -1.9%, -8.86% and -8.88%, respectively. The activity change, negative = inhibition in assay [2] is 0%.
With `Cc1cnccc1NCCn1ccnc1-c1cc2n(n1)CCCNC2`, the activity in assay [1] was -0.636%; in assay [3] it was 0.35%; in assay [4], 0.494%. Besides, the activity change, negative = inhibition in assay [2] is 2.5%.
As to `CC[C@H](C)NC(=O)c1sc(=S)n2c1[nH]c(=O)c1cc(Cl)ccc12`, the activity in assay [1] was -75.3%; in assay [3], -78.5%; in assay [4] it was -77%. The Potency in assay [2] was 24.1 µM (active).
With `C1=C(c2nc(-c3ccncc3)cc3c2ccn3Cc2cccnc2)CCOC1`, the activity was -19% in assay [1], -8.71% in assay [3] and -24.5% in assay [4]. Further, in assay [2], the activity change, negative = inhibition is -9.57% [at 85.7 µM].
The matching figures for `CCc1cccc(NC(=O)Cn2c(=O)oc3cc(S(=O)(=O)N4CC(C)CC(C)C4)ccc32)c1` (stereo unspecified): 3.4%, -6.52%, -59.2% and 0%.
`Cc1nc(NC(=O)C2CC(=O)N(c3n[nH]c4cc(Br)ccc34)C2)sc1C` (stereo unspecified): the activity in assay [1] was 11.1%; in assay [3], -94.1%; in assay [4], 7.69%. The activity change, negative = inhibition in assay [2] amounted to 3.17%.
With `COc1cccc(N2C(=O)c3cc4occc4n3CC2(C)C(=O)NC2CCCCCC2)c1` (stereo unspecified), the results for the activity in assay [1], in assay [3] and in assay [4] were -4.86%, -10.8% and -10.9%, respectively. In addition, the activity change, negative = inhibition in assay [2] is -2.57%.
The corresponding values for `COc1cccc(CN2CCCC3(CNc4ccccc4[S+](=O)([O-])N3)C2)c1` (stereo unspecified) are -4.83%, -12.2%, -3.23% and -8.51%.
With `O=C(NCc1ccc2c(c1)OCO2)c1sc(=S)n2c1[nH]c(=O)c1cc(Cl)ccc12`, the activity in assay [1] was -44.1%; in assay [3], -69.1%; in assay [4] it was -48.4%. The Potency in assay [2] is 30.4 µM (active).
Regarding `O=[S+]1([O-])NC2(CCCN(Cc3c(F)cccc3Cl)C2)COc2ccccc21` (stereo unspecified), the values for the activity in assay [1], in assay [3] and in assay [4] were -6.32%, -5.33% and -3.56%, respectively. The activity change, negative = inhibition in assay [2] is 2.18%.
Regarding `CC(C)CCn1c(=O)c2ccccc2n2c(CCC(=O)N3CCN(c4ccccc4F)CC3)nnc12`, the activity in assay [1] was 1.06%; in assay [3] it was -60.1%; in assay [4], -4.6%. For the same compound, the activity change, negative = inhibition in assay [2] is 0%.
The matching figures for `CCCCN1C(=O)c2cc(C(=O)Nc3cc(C)cc(C)c3)nn2CC1(C)C(=O)NC1CCCC1` (stereo unspecified): -1.58%, 1.44%, -4.22% and 0%.
Take `O=C(NCc1cccc(Cl)c1)c1cnc2c(c1)N(C(=O)Cc1ccc(O)cc1)CCC2`: the activity in assay [1] was -2.5%; in assay [3], -5.79%; in assay [4] it was -1%. Moreover, in assay [2], the activity change, negative = inhibition is -3.31% [at 85.7 µM].
The corresponding values for `O=C1c2ccccc2C(=O)c2cc(S(=O)(=O)Nc3ccc(Br)cc3)ccc21` are 0.0189%, -13.8%, -18.5% and -0.0818%.
As for `CCNc1nc2c(s1)C(c1cccc(F)c1)CC(=O)N2` (stereo unspecified), the activity was -12.6% in assay [1], -25% in assay [3] and -19.2% in assay [4]. Further, the Potency in assay [2] was 42.9 µM (active).
In the case of `COc1ncccc1-c1nccn2c(C3CN(Cc4ccccc4O)C3)ncc12`, the activity in assay [1] came to 2.23%; in assay [3], 7.78%; in assay [4] it was 3.8%. Further, the activity change, negative = inhibition in assay [2] amounted to 2.06% [at 85.7 µM].
In the case of `O=C(c1ccc(C(F)(F)F)cc1)N1CCCC(C(=O)N2CCC(c3nc4ccncc4[nH]3)CC2)C1` (stereo unspecified), the values for the activity in assay [1], in assay [3] and in assay [4] were 9.15%, -28.9% and 9.23%, respectively. Besides, the activity change, negative = inhibition in assay [2] was 6.72%.
The matching figures for `Cc1ccc(NS(=O)(=O)c2ccc3c(c2)[C@H]2C=CC[C@H]2[C@@H](c2cccc(Cl)c2)N3)c(C)c1`: -11.2%, -16.4%, -18.5% and -14.3%.
Regarding `CCc1cccc(NC(=O)Cn2c(=O)oc3cc(S(=O)(=O)N4CCCCC4)ccc32)c1`, the activity was 1.79% in assay [1], -2.82% in assay [3] and -33.8% in assay [4]. In addition, the activity change, negative = inhibition in assay [2] turned out to be 0%.
The corresponding values for `Cc1cc2c(cc3n2CC(C)(C(=O)NC2CCCCCCC2)N(Cc2ccco2)C3=O)o1` (stereo unspecified) are -1.76%, -37.5%, -6.55% and 0%.
The corresponding values for `O=C(NCCCN1CCc2ccccc2C1)C1CCc2ncc(-c3ccc(F)cc3)n2C1` (stereo unspecified) are -4.39%, 3.39%, -4.05% and -6.35%.
The matching figures for `COc1ccc(CNc2cc3c(cn2)CN(C)CCN3)cc1OC`: 6.61%, 0.597%, 7.35% and 1.57% [at 85.7 µM].
For `c1ccc(CNc2cc(-c3cc(N4CCCCC4)ncn3)c3cc[nH]c3n2)nc1`, the activity in assay [1] is -16.9%; in assay [3] it was -28.9%; in assay [4], -32%. Besides, in assay [2], the activity change, negative = inhibition was -13.9%.
The corresponding values for `CC(C)Cn1c(=O)c2ccccc2n2c(CCC(=O)N3CCN(c4cccc(Cl)c4)CC3)nnc12` are -1.89%, -35.8%, -10.3% and 1.7%.
The corresponding values for `COC(=O)c1cc2n(n1)CC(C)(C(=O)NC1CCC(C)CC1)N(Cc1ccc(OC)cc1OC)C2=O` (stereo unspecified) are -11.6%, -66.9%, -13.3% and -7.55%.
The matching figures for `Cc1ccc([C@@H]2CN(c3cc(N4CCC(O)CC4)ncn3)C[C@H]2N(C)C)cc1`: -2.09%, -5.73%, -0.207% and -0.694%.
As for `O=c1c2ccccc2n2c(-c3ccc(F)c(F)c3)nnc2n1Cc1ccccc1Cl`, the figures for the activity in assay [1], in assay [3] and in assay [4] were -2.11%, -2.95% and -3.63%, respectively. For the same compound, the activity change, negative = inhibition in assay [2] turned out to be 0%.
On to `COc1ccccc1CC(=O)N1CCCc2ncc(C(=O)Nc3cccc(Cl)c3)cc21`, for which the activity in assay [1] worked out at 2.46%; in assay [3], 9.05%; in assay [4], 3.39%. In addition, the activity change, negative = inhibition in assay [2] was found to be 2.54% [at 85.7 µM].
For the compound `COc1ccc(-c2cc(C(=O)NCc3cccnc3)c3c(c2)N(C)CCO3)cc1OC`, the activity in assay [1] was 3.17%; in assay [3], -0.0858%; in assay [4], -0.493%. Also, the activity change, negative = inhibition in assay [2] turned out to be 8.84% [at 85.7 µM].
For `COc1ccc(CCN2C(=O)c3cc4oc(C)cc4n3CC2(C)C(=O)NC2CCCCC2)cc1OC` (stereo unspecified), the activity in assay [1] is -7.54%; in assay [3], -78.3%; in assay [4], -5.67%. In assay [2], the activity change, negative = inhibition is -4.8%.
For `CC(C)Cn1c(=O)c2ccccc2n2c(CCC(=O)N3CCN(c4ccc(F)cc4)CC3)nnc12`, the activity was -4.42% in assay [1], -55.7% in assay [3] and -6.74% in assay [4]. The activity change, negative = inhibition in assay [2] stood at 2.04%.
For `Cc1c(OCc2ccc(C(=O)O)o2)ccc2c(-c3ccccc3)cc(=O)oc12`, the activity is -33.2% in assay [1], -34.7% in assay [3] and -33.9% in assay [4]. In addition, the Potency in assay [2] is 24.1 µM (active).
For `Cc1ccc(-c2ccc(N)nc2)c2cccnc12`, the activity in assay [1] was -62.1%; in assay [3] it was -2.78%; in assay [4], 1.29%. Besides, the activity change, negative = inhibition in assay [2] is 1.37%.
On to `O=C(c1ccc(Cl)cc1)N1CC2(CCN(CC3CC3)CC2)Cc2ccccc21`, for which the activity is -9.09% in assay [1], -9.37% in assay [3] and -4.04% in assay [4]. The activity change, negative = inhibition in assay [2] is -2.34%.
For `CCN(CC)Cc1cnc2c(C(=O)N3CCCN4CCC[C@H]4C3)cnn2c1`, the activity is -42.2% in assay [1], 12.3% in assay [3] and 8.45% in assay [4]. Besides, the activity change, negative = inhibition in assay [2] was 7.01%.
For `Cc1ccc(C2Nc3c(ccc(C(=O)O)c3C)C3C=CCC32)cc1` (stereo unspecified), the activity was -3.41% in assay [1], -1.48% in assay [3] and -1.34% in assay [4]. For the same compound, in assay [2], the Potency entry was “inactive”.
Turning to `COc1cccc(CNC(=O)c2sc(=S)n3c2[nH]c(=O)c2cc4c(cc23)OCO4)c1`, the activity was -25.7% in assay [1], -43.7% in assay [3] and -28% in assay [4]. Also, in assay [2], the Potency is 42.9 µM (active).
For the compound `O=C(Cn1ccc2cc(S(=O)(=O)N3CCCCC3)ccc21)NCCCN1CCCCC1`, the activity in assay [1] was -5.54%; in assay [3], -8.24%; in assay [4], -7.19%. For the same compound, the activity change, negative = inhibition in assay [2] was -0.43%.
The matching figures for `c1ccc(CN2CCc3c(sc4ncnc(N5CCOCC5)c34)C2)cc1`: -7.7%, -44.8%, -7.28% and -10.8%.
